Assay [1] deals with TRPC4 beta (transient receptor potential cation channel C4), mouse. Kind of assay: activators of mouse TRPC4 channel, confirmation, cell-based, Fluo4 calcium, HEK293 TRPC4beta/mu-opioid, duplicates, 10 µM (AID 2426;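 active = fluorescence ratio normalized to control raised more than 50% in primary screen plus both repeat runs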;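 as to activation: percent rise of integrated ratio over buffer wells lacking compound which define 0%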). As to conditions: Fluo4 calcium fluorescence, at 10 µM; active compounds read high.
Assay [2] relates to transient receptor potential cation channel C4 beta (TRPC4), mouse. Kind of assay: activators of mouse TRPC4 channel, confirmation, cell-based, second round, Fluo4, HEK293 TRPC4beta/mu-opioid, 1 µM (AID 2461).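 As to activation: 0% = wells without test compound as baseline of integrated fluorescence ratio.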 The settings on record: Fluo4 calcium fluorescence, at 1 µM; active compounds read high.
Assay [3] concerns TRPC4 (transient receptor potential cation channel C4 beta), mouse. The assay can be described thus: positive allosteric modulators of mouse TRPC4, confirmation, cell-based, second round, Fluo-4, HEK293 TRPC4beta/mu-opioid, 1 µM (AID 2554;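 active = primary screen hit whose fluorescence ratio, in both repeats, exceeds the weak agonist control mean by 3 SD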). As to conditions: DAMGO EC20, Fluo-4 calcium flux, at 1 µM; active compounds read high.
The subject of assay [4] is TRPC4 beta (transient receptor potential cation channel C4), mouse. Kind of assay: positive allosteric modulators of mouse TRPC4, confirmation, cell-based, Fluo-4, HEK293 TRPC4beta/mu-opioid (AID 2555;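 active = primary screen hit whose calcium fluorescence ratio, in both repeats, exceeds the weak agonist control mean by 3 SD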). As to conditions: DAMGO EC20, Fluo-4 calcium flux, at 10 µM; active compounds read high. In general terms: Calcium flux is commonly read through the fluorescence of an indicator in the cells.

Assay [5] addresses Short transient receptor potential channel 4 (Mus musculus) (UniProt Q9QUQ5). Kind of assay: inhibitors of mouse TRPC4 channel, confirmation, cell-based, Fluo4, HEK293 TRPC4beta/mu-opioid (AID 2636;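 active = calcium signal cut by more than 3 SD below the full-agonist control yet still positive, in both repeats and the earlier primary screen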). The settings on record: DAMGO, Fluo4 calcium flux, at 10 µM; active compounds read high.
Assay [6] shares this target. The assay can be described thus: inhibitors of mouse TRPC4 channel, confirmation, cell-based, second round, Fluo4, HEK293 TRPC4beta/mu-opioid, 1 µM (AID 2637;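 active = calcium signal ratio cut to more than 3 SD under the fully stimulated control mean yet still positive, in both repeats and the primary screen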). The settings on record: Fluo4 calcium flux, DAMGO, at 1 µM; active compounds read high.
For assay [7] the target is unchanged. Kind of assay: TRPC4 positive allosteric modulators, dose response, cell-based, HEK293 TRPC4/mu-opioid, Fluo-4 calcium, EC20 DAMGO (AID 434941;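 active = earlier screen potentiator hit that boosts the TRPC4 ion channel at some dose, with a dose response; inactive = no potentiation, no dose response, or not a prior hit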;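 also: calcium entry triggered by an EC20 dose of DAMGO at the co-expressed mu-opioid receptor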).
Assay [8] shares this target. The assay can be described thus: mouse TRPC4 channel inhibitors, dose response, cell-based, HEK293 TRPC4/mu-opioid, Fluo-4 calcium (AID 434942;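 active = primary screen inhibitor hit that blocks the TRPC4 channel at some tested dose, yielding a dose curve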).
For assay [9], the target named is Short transient receptor potential channel 6 (Mus musculus) (UniProt Q61143). Kind of assay: inhibition of mouse TRPC6 channel, confirmation, selectivity assay for TRPC4 inhibitor project, cell-based, HEK293, membrane potential dye, duplicate (AID 434948;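 active = active in primary screen and both duplicates, each dropping signal beyond three positive-control SD with fluorescence still positive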). The settings on record: HEK293 TRPC6, membrane potential dye fluorescence, at 10 µM; inhibition: active compounds read high, stimulated with maximal-effect acetylcholine unless noted; outcome: stimulated with maximal-effect acetylcholine unless noted.
Sequence of Short transient receptor potential channel 6 (Mus musculus) (Q61143 whole entry, looked up): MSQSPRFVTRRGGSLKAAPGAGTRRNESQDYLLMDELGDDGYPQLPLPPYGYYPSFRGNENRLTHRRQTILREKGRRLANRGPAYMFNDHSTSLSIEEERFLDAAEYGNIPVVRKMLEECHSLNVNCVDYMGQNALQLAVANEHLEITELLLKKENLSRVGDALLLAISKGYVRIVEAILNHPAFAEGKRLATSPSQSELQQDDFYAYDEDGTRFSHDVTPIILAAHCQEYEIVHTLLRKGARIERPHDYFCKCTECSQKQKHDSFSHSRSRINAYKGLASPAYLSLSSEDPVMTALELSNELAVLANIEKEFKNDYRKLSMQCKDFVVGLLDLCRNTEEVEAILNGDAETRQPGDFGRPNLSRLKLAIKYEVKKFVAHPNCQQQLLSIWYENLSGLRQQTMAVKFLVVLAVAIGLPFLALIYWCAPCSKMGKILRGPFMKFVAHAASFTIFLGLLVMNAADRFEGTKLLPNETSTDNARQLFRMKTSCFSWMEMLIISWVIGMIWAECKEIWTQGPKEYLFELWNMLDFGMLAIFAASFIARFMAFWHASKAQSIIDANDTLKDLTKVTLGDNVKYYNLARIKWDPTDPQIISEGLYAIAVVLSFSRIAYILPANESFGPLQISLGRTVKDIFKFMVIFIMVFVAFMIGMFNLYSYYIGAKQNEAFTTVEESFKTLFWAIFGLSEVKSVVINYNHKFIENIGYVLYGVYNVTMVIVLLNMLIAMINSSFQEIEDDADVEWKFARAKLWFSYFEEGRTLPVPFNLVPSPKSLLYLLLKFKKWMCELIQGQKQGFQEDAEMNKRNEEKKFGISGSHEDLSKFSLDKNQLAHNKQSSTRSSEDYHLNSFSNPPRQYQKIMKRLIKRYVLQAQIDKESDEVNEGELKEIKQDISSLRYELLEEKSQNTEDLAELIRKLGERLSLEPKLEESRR

Assay [10] has the same target. Kind of assay: activation of mouse TRPC6 channel, confirmation, selectivity assay for TRPC4 activator project, cell-based, HEK293, membrane potential dye, duplicate (AID 434950;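 active = membrane potential signal rise above negative control mean plus 3 SD in both duplicates, also active in the earlier TRPC4 screen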;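 as to activation: 0% = buffer only wells and 100% = acetylcholine maximal-effect wells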). The settings on record: HEK293 TRPC6, membrane potential fluorescence, at 10 µM; active compounds read high.
Assay [11] shares this target. Kind of assay: TRPC6 potentiation by TRPC4 potentiator hits, confirmation, selectivity assay for TRPC4 potentiator project, HEK293 cells, membrane potential dye, duplicate (AID 434952;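 active = compound raising the membrane signal above positive-control mean plus 3 SD in both repeats, and a primary screen hit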). As to conditions: HEK293 TRPC6, membrane potential dye fluorescence, at 10 µM; maximal acetylcholine added after compound unless noted.
Assay [12] deals with Short transient receptor potential channel 4 (Mus musculus) (UniProt Q9QUQ5). The assay can be described thus: calcium flux activators in TRPC4/5HT1a cells, counter-screen for TRPC4 activator project, cell-based, second counter screen, HEK293 TRPC4/5HT1a, Fluo-4 (AID 434977;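 active = calcium signal rise above buffer-control mean plus 5 SD in both duplicates, and also a hit in the primary screen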;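 as to activation: plate controls were assay buffer for no effect and maximal serotonin response for full effect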). As to conditions: Fluo-4 calcium flux, at 10 µM; active compounds read high.
Sequence of Short transient receptor potential channel 4 (Mus musculus) (Q9QUQ5 whole entry, looked up): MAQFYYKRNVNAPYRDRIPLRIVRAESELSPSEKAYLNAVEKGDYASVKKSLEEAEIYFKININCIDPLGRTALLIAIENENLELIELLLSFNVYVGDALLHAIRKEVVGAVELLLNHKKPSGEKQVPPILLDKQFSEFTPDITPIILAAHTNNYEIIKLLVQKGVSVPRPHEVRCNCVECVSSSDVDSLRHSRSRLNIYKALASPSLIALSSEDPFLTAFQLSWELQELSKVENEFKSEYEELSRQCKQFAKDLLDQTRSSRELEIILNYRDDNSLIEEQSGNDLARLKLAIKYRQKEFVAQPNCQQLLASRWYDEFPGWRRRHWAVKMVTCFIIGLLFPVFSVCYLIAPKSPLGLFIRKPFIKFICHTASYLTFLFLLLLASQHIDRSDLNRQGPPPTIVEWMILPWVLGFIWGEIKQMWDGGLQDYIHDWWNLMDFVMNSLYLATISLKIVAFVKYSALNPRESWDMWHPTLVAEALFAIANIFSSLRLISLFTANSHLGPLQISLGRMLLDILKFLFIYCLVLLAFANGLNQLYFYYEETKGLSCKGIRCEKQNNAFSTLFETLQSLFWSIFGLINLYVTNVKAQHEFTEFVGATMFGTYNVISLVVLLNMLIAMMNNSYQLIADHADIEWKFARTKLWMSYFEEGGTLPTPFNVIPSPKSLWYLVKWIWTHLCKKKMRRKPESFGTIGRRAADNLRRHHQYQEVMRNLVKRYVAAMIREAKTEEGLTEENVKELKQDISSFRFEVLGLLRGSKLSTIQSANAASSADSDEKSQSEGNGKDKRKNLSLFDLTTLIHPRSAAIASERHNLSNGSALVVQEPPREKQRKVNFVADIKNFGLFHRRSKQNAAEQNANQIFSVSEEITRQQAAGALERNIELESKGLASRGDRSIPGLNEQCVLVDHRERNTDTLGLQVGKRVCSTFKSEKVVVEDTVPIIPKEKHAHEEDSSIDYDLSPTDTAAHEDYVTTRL
Assay [13] is described as follows: calcium flux inhibitors in TRPC4/5HT1a cells, confirmation, counter-screen for TRPC4 inhibitor project, cell-based, second counter screen, HEK293 TRPC4/5HT1a, Fluo-4 (AID 434978;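 active = primary screen active whose calcium signal fell more than 3 SD beyond the full-serotonin control mean in both duplicate plates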;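 also: serotonin given first at submaximal then at maximal dose after compound preincubation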). The settings on record: Fluo-4 calcium flux, at 10 µM; inhibition: active compounds read high, serotonin added to trigger calcium flux unless noted; outcome: serotonin added to trigger calcium flux unless noted.

The subject of assay [14] is TRPC4 (mouse), co-expressed with 5HT1a in HEK293. The assay can be described thus: calcium flux potentiators in TRPC4/5HT1a cells, confirmation, counter-screen for TRPC4 potentiator project, cell-based, second counter screen, HEK293 TRPC4/5HT1a, Fluo-4 (AID 434979;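 active = signal rise over 3 SD above mean of control wells given weak agonist, in both repeats and first screen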). As to conditions: Fluo-4 calcium flux, at 10 µM; outcome: serotonin added at its EC20 dose unless noted; potentiation: active compounds read high, serotonin added at its EC20 dose unless noted.

Assay [15] in a line: calcium flux activation in mu-opioid HEK293 cells, confirmation, counter-screen for TRPC4 activator project, cell-based, HEK293 mu-opioid receptor line (AID 449723;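 active = hit in primary screen, with calcium signal over 5 SD above buffer well mean in both duplicates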;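 also: counter screen cells carry the mu-opioid receptor alone and lack TRPC4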). The settings on record: Fluo-4 calcium fluorescence, at 10 µM; active compounds read high.
A short description of assay [16]: calcium flux enhancement in mu-opioid HEK293 cells, confirmation, counter-screen for TRPC4 allosteric potentiator project, cell-based, HEK293 mu-opioid receptor line (AID 449724;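 active = calcium signal rise more than 3 SD above the low-dose agonist control mean, in both duplicate plates and the primary screen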;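 also: HEK293 cells carrying mu-opioid receptor only with no TRPC4 channel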). The settings on record: Fluo-4 calcium flux, at 10 µM; compound added before EC20 DAMGO stimulus unless noted.

For part of these data: Results with a measured potency or affinity are listed apart. Calls of active or inactive are those of the source.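 The calls were made as follows, unless noted: active = primary screen active and over 50% activation in each of two duplicate runs; inactive = the rest.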

With `Cc1ccc(-n2cc(CNC(C)Cc3cnccn3)c(-c3cccc(C)c3)n2)cc1` (configuration not stated), the activation in assay [1] is 146% (active); in assay [10] it was 42.5% (active). In addition, the outcome in [2], in assay [3], in assay [4], in [5], in assay [6] and in assay [7] was inactive. Also, the result in assay [8], in assay [9], in assay [11], in [12], in assay [13] and in [14] was inactive. In addition, the outcome in assay [15] and in assay [16] was inactive.
As for `Cn1cc[n+](C)c1P(=S)(c1ccccc1)c1ccccc1`, the result in assay [1], in assay [2], in assay [3], in [4], in [5] and in assay [6] was inactive. The result in assay [7], in assay [8], in assay [9], in assay [10], in assay [11] and in [12] was inactive. Further, the outcome in [13], in [14], in assay [15] and in assay [16] was inactive.
In the case of `COc1cc2c3cc1Oc1cc(ccc1O)C[C@@H]1c4c(cc(OC)c(O)c4Oc4ccc(cc4)C[C@H]3N(C)CC2)CCN1C`, the activation in assay [1] is 69% (active); in assay [10] it was 26% (active). For the same compound, the outcome in [2], in assay [3], in assay [4], in assay [5], in assay [6] and in assay [7] was inactive. Further, the outcome in [8], in assay [9], in [11], in [12], in assay [13] and in assay [14] was inactive. Further, the result in assay [15] and in assay [16] was inactive.
With `COC(=O)C1=CCCN(C)C1`, the activation in assay [1] was 96% (active); in assay [10], 70% (active); in assay [12] it was 43.8% (active); in [15], 19.7% (active). The outcome in [2], in [3], in assay [4], in assay [5], in assay [6] and in assay [7] was inactive. Also, the outcome in assay [8], in assay [9], in [11], in assay [13], in assay [14] and in [16] was inactive.
In the case of `O=C(c1ccc2c3c(cccc13)CC2)C1CCCN(CC2CC2)C1` (configuration not stated), the activation in [1] was 164% (active); in assay [2] it was 79% (active); in assay [10], 75.5% (active); in assay [12], 61.9% (active). The outcome in assay [3], in assay [4], in [5], in assay [6], in assay [7] and in [8] was inactive. In addition, the call in assay [9], in [11], in assay [13], in assay [14], in assay [15] and in assay [16] was inactive.
`CCc1n[nH]c(CCN)n1`: the activation was 178% (active) in [1] and 48.7% (active) in assay [12]. The result in assay [2], in assay [3], in assay [4], in assay [5], in assay [6] and in assay [7] was inactive. Besides, the result in assay [8], in assay [9], in assay [10], in assay [11], in assay [13] and in assay [14] was inactive. Also, the result in [15] and in [16] was inactive.
Regarding `Cc1nc2ccccn2c1P(=S)(N1CCCCC1)N1CCCCC1`, the activation was 88% (active) in assay [1], 88% (active) in assay [10], 87.7% (active) in [12] and 74.7% (active) in [15]. Besides, the result in [2], in assay [3], in [4], in assay [5], in assay [6] and in [7] was inactive. Further, the result in assay [8], in assay [9], in assay [11], in assay [13], in assay [14] and in [16] was inactive.
`CCC(=O)C(CCN1CCOCC1)(c1ccccc1)c1ccccc1`: the activation was 289% (active) in assay [1], 164% (active) in assay [2], 69% (active) in assay [10] and 5.98% (active) in assay [12]. Also, the outcome in [3], in assay [4], in assay [5], in assay [6], in assay [7] and in assay [8] was inactive. Moreover, the outcome in [15] was inactive. The outcome in assay [9], in assay [11], in assay [13], in assay [14] and in assay [16] was “inactive [setting not given]” throughout.
For `c1ccc2sc(C3CCCNC3)nc2c1` (configuration not stated), the activation is 170% (active) in assay [1], 115% (active) in assay [2], 44% (active) in assay [10] and 95.3% (active) in assay [12]. The outcome in assay [3], in assay [4], in assay [5], in [6], in [7] and in assay [8] was inactive. The compound was called inactive in assay [9], in [11], in assay [13], in assay [14], in assay [15] and in assay [16].
Consider `COc1ccc(C2NCCc3[nH]cnc32)cc1` (configuration not stated), for which the values for the activation in assay [1], in assay [2] and in assay [12] were 220% (active), 68% (active) and 49.5% (active), respectively. The outcome in assay [3], in assay [4], in [5], in assay [6], in assay [7] and in assay [8] was inactive. For the same compound, the compound was called inactive in [9], in assay [10], in assay [11], in assay [13], in assay [14] and in assay [15]. Also, in [16], the result was inactive.
In the case of `COc1ccc(CCNCc2ccc(SC)cc2)cc1`, the activation in [1] was 122% (active); in assay [10] it was 65.5% (active); in [12], 21.7% (active). Further, the result in assay [2], in assay [3], in [4], in [5], in assay [6] and in assay [7] was inactive. For the same compound, the result in assay [8] and in assay [15] was inactive. Also, the outcome in assay [9], in assay [11], in assay [13], in [14] and in assay [16] was “inactive [setting not given]” each time.
In the case of `CN(C)C1(CNC(=O)Nc2ccc(Cl)c(Cl)c2)CCCCC1`, the activation was 229% (active) in assay [1], 64% (active) in assay [2], 29.4% (active) in assay [12] and 42.7% (active) in [15]. In addition, the outcome in assay [3], in [4], in assay [5], in assay [6], in assay [7] and in assay [8] was inactive. Further, the outcome in assay [9], in assay [10], in assay [11], in [13], in assay [14] and in assay [16] was inactive.

(Values after PubChem BioAssay.)
